Compound activity from PubChem.
Most compounds without a hit are left out; they make up all but 7.5% or so of the library.
SMN2 splice enh = SMN2 splice variant enhancement. 2.8% of 210,000 active. HEK293 SMN2-luciferase splicing reporter, luminescence, 30-36 h. Potency, µM (doses to about 46.1 µM), for the others: at the highest dose activity change, positive = activation, usual class: activators; note: % of control where 0% means no effect; nearly all actives have a fitted effect of over 55% in size
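qHTS luciferase splicing reporter: luminescence rises when SMN2 exon 7 is included in transfected HEK293 cells. Compound exposure lasted 30-36 h at 37C, with 4.5 mM final sodium butyrate as control, followed by a ONE-Glo read.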
Luc counter = blocks Kinase-Glo luciferase, a counter-screen artifact; Q27757; Kinase-Glo luciferase, ATP luminescence, 8 min; Potency, µM (highest dose often 38.3 µM), inactives show top-dose activity change, negative = inhibition, most hits filed as inhibitors; 0.28% of 200,000 active; AID 1379; note: % is set by controls: 0 for no effect and ±100 for the full control effect; nearly all actives have a fitted effect of over 60% in size
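Kinase-Glo luciferase light output from ATP and luciferin was measured with 10 uM ATP, within the enzyme's linear range. Buffer: 50 mM imidazole pH 7.2, 50 mM KCl, 7 mM MgCl2, 0.01% Tween 20, 0.05% BSA; luminescence read after 8 min at ambient temperature.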
FLuc modulator = counter-screen for miR-21 project: firefly luciferase inhibitors or activators | 6.9% of 360,000 active | Potency, µM (highest dose often 57.5 µM), for the others: top-dose activity change, negative = inhibition, hits mostly inhibitors | purified FLuc, Km substrates, luminescence inhibition | P08659;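 note: plate controls were vehicle for no effect and reference inhibitor for full effect; nearly all actives have a fitted effect of over 55% in size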
Target sequence (P08659 whole entry, looked up): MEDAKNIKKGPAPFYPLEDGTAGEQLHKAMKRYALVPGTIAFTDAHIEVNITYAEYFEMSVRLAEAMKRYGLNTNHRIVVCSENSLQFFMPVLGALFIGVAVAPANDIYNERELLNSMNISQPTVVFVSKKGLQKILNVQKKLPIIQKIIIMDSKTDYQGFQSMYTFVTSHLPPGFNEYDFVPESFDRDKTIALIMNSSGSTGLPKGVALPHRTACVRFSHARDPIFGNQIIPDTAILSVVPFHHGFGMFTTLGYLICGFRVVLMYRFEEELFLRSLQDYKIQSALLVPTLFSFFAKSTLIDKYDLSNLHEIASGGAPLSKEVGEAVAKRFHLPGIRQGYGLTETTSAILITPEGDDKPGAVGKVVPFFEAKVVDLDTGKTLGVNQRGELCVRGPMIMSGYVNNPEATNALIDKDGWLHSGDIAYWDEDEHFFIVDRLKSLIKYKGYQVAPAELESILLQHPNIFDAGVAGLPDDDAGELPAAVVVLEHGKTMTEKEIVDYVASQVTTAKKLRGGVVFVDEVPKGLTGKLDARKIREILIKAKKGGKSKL
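Purified P. pyralis luciferase (10nM final) with 10uM D-luciferin and 10uM ATP (Km levels) in 50mM Tris acetate pH 7.5, 10mM Mg acetate, 0.01% Tween-20, 0.05% BSA; qHTS 6-point titration, ~60 µM downward; luminescence read.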
NPC1 prom act = activates the NPC1 promoter. Huh7 NPC1 promoter luciferase reporter, 24 h. 2.4% of 320,000 active. Potency, µM (doses to about 9.22 µM), inactives show at the top dose activation, most hits filed as activators; note: % of control where 0% means no effect; nearly all actives have a fitted effect of over 60% in size
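Compounds in DMSO were transferred onto Huh7 NPC1-luciferase reporter cells pre-incubated 2 h; after 24 h at 37 °C, Amplite reagent was dispensed and luminescence recorded 10 min later.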
Rab9 promoter act = activates the Rab9 promoter; Huh7 Rab9 promoter-luciferase reporter, luminescence, 24 h; Potency, µM (top dose mostly 9.22 µM), inactives show at the highest dose activation, negative = inhibition, hits mostly activators; 2.8% of 320,000 active; note: % of control where 0% means no effect; nearly all actives have a fitted effect of over 60% in size
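Huh7 reporter line, Rab9 promoter upstream of luciferase. Compound exposure 24 h at 37 °C in reduced-serum medium with 10% FBS. Read-out: luminescence.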
ELG1 genotox = induces genotoxicity in HEK293T cells with luciferase-tagged ELG1. AID 504466. Potency, µM (highest dose often 46 µM), inactives show at the highest dose activity change, positive = activation, hits mostly activators. 1.3% of 330,000 active. HEK293T ELG1-luciferase reporter, luminescence, 16 h; note: % of control where 0% means no effect; nearly all actives have a fitted effect of over 60% in size
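DMSO vehicle served as control against compound-treated ELG1-luciferase HEK293T cells; exposure lasted 16 hr at 37 °C and 5% CO2, followed by ONE-Glo luminescence detection after 30 min.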
* marks the source's active call; other numbers are inactive results; ? = inconclusive; . = not tested or not shown. Calls come from the whole dose curve; as a rule, active = well fitted curve in the direction sought with a large enough effect; inconclusive = small, poorly fitted or top-dose-only effect, or another doubt; inactive = no such curve, though single readings can be large; an effect the other way counts as inactive or inconclusive. Potency is the fitted concentration of half-maximal effect.

SMILES | SMN2 splice enh | Luc counter | FLuc modulator | NPC1 prom act | Rab9 promoter act | ELG1 genotox
CSc1cccc(-c2nnc(NC(=O)c3cccc(N4C(=O)CCC4=O)c3)o2)c1 | . | . | 27µM* | 0% | -3% | -10%
Cc1nnc(SCc2ccc(Cl)cc2Cl)[nH]c1=O | 10% | 4% | ? | 0% | -1% | ?
O=C(c1ccccc1)c1c[nH]c2cc3c(cc2c1=O)OCO3 | 17% | -2% | 0% | -7% | 1% | 6%
O=C(Nc1nccs1)c1cncc(Br)c1 | 11µM* | -4% | ? | ? | 4µM* | 7%
COC(=O)c1cc(Cl)c(NC(=O)c2cc3ccccc3o2)cc1OC | 5% | 0% | -6% | ? | 1.8µM* | 0%
COc1ccccc1NC(=O)c1ccc2nc(C)sc2c1 | . | . | ? | 4µM* | ? | 7%
CC(C)C(=O)NNc1nc2ccccc2s1 | ? | -2% | ? | ? | ? | 18µM*
O=C(Nc1ccn(C2CC(OC(=O)c3ccccc3)C(CO)O2)c(=O)n1)c1ccccc1 (stereo not given) | -8% | -7% | 0% | 1% | 3% | -4%
O=C(Nc1nnc(SCc2ccc(Cl)cc2)s1)c1ccco1 | -14% | -3% | 0% | -5% | 3% | 1%
Cc1cc(N2CCOCC2)ccc1/C=C1\NC(=O)N(CC(=O)Nc2ccc(F)cc2)C1=O | 18% | 3% | ? | ? | ? | 13%
O=C(/C=C/c1ccc2ccccc2n1)c1cc(Cl)ccc1O | . | . | 4.8µM* | 9% | -2% | 11%
COc1cc(/C=N\NC(=O)c2ccc(-c3ccccc3)cc2)cc(OC)c1O | . | . | 9.5µM* | 4% | 21% | 4%
CCOC(=O)c1nn(-c2ccc(F)cc2)cc1O | -17% | 8% | ? | ? | ? | ?
Oc1ccccc1-c1cc(-c2ccco2)[nH]n1 | ? | -4% | 9.5µM* | -2% | 15% | 5.8µM*
COc1ccc(OC)c(C2C(C(=O)Nc3ccccc3OC)=C(C)Nc3c(C(=O)Nc4ccc(F)cc4)cnn32)c1 (stereo not given) | . | . | 2% | . | . | .
O=[N+]([O-])c1cc2c(cc1C=Nc1ccccc1)OCO2 | -8% | -4% | -13% | -1% | 0% | 1%
COc1ccc(N=Nc2cc(C)ccc2O)cc1 | . | . | 0.48µM* | 1.1µM* | 0.4µM* | 3.7µM*
Brc1cccc(-c2nnn3c2nc(NCc2ccc4c(c2)OCO4)c2ccccc23)c1 | 14µM* | . | -8% | . | . | .
CCCCNC(=O)c1cc2ccccc2s1 | 6% | 0% | 17µM* | 16% | ? | 0%
CCOc1ccccc1NCc1nnc2n1CCCCC2 | . | . | 4% | . | . | .
CCc1ccc(NC(=O)CSc2ccccn2)cc1 | 29% | -1% | 13µM* | 16% | ? | 4%
CCN1/C(=C/C=C/C=C/c2sc3ccccc3[n+]2CC)Sc2ccccc21 | -90% | ? | 15µM* | -38% | -32% | -8%
O=C(NCCNC(=O)c1cc(Cl)ccc1Cl)c1ccccn1 | . | . | -1% | 2% | 4% | 2%
c1ccc(COc2ccc(OCCCCN3CCCC3)cc2)cc1 | . | . | 12µM* | 2.2µM* | 2.5µM* | ?
O=C(NCc1ccc(F)cc1)c1cc2c(=O)n3ccccc3nc2s1 | 2% | . | -2% | . | . | .
SMILES | SMN2 splice enh | Luc counter | FLuc modulator | NPC1 prom act | Rab9 promoter act | ELG1 genotox
CCOc1ccc(NC(=O)Cn2cc(C(=O)c3ccc(CC)cc3)c(=O)c3cc(C)ccc32)cc1 | 1% | . | -5% | . | . | .
Cc1ccc(-c2n[nH]c3c2C(c2cccc(O)c2)N(c2ccc(C(=O)O)cc2)C3=O)cc1 (stereo not given) | 4% | . | 8.5µM* | -2% | -2% | 1%
Cc1ccc(NC(=O)N2CCN(Cc3nc4ccc(C)cc4o3)CC2)c(Cl)c1 | . | . | -9% | . | . | .
CCCC(=O)N/C(N)=N/c1nc(C)c2cc(C)ccc2n1 | . | . | 17µM* | -9% | 23% | 5%
CCOc1ccc(-c2nnc(-c3ccc(OC)cc3)o2)cc1 | -6% | -5% | ? | 10% | 19% | 2%
CC(=O)Oc1ccc(-c2cccc(C(=O)O)c2)cc1 | -7% | -3% | 3.8µM* | 12% | -1% | ?
